# Assay outcomes: PubChem, The Scripps Research Institute Molecular Screening Center
# Rows were chosen to be rich in hits. Some 3.4% of all compounds tested hit in one or more screens of this group.
# GPR151 activ – activators of human GPR151, primary screen, cell-based, PathHunter beta-arrestin, luminescence. AID 1508602, 2020. activation, % at 11.2 µM. G-protein coupled receptor 151 (Homo sapiens), Q8TDV0. hit rate 1% among 650,000. PathHunter beta-arrestin GPR151 cells; in the data active means activation above about 4.9%;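 further: 0% = median of compound wells and 100% = cells with positive control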
# Target sequence (Q8TDV0 whole entry, looked up): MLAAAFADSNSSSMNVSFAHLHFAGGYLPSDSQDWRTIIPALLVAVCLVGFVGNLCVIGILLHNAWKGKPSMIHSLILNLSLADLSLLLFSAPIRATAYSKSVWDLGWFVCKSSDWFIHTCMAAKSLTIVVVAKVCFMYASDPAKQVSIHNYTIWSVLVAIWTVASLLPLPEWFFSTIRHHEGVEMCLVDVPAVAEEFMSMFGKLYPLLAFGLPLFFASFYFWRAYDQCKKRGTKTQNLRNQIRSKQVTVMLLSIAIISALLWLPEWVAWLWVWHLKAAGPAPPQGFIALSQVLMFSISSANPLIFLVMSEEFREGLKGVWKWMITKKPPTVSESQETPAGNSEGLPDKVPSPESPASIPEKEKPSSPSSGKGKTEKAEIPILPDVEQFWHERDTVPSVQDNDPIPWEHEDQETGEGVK
# FBW7 activator – FBW7 E3 ligase activators, primary screen, biochemical, AlphaScreen, human. AlphaScreen FBW7–phospho-cyclin E peptide binding, activator screen. hit rate 0.13% among 650,000. normalized activity (activation), % at 26.1 µM. AID 1259310, 2017; in the data active means normalized activity above about 1.9%;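 further: purified mutant Fbw7 with reduced substrate affinity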
# MITF primary – MITF inhibitors, primary screen, biochemical, AlphaScreen, human; hit rate 0.91% among 650,000; inhibition, % at 2.6 µM; AlphaScreen MITF homodimerization, bead proximity signal; AID 1259374, 2018; in the data active means inhibition above about 50%;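 further: 0% = vehicle wells with protein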
# TEAD-YAP block – TEAD-YAP interaction inhibition, primary screen, TEAD-YAP interaction inhibitor project, luminescence, HEK-TIYL cells. TEAD-Gal4/YAP UAS-luciferase luminescence. AID 1259422, 2018. hit rate 1.4% among 640,000. inhibition, % at 9.12 µM; in the data active means inhibition above about 32%;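 further: 0% = median of test compound wells and 100% = reference inhibitor wells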
# * = called active by the depositor.
SMILES,GPR151 activ,FBW7 activator,MITF primary,TEAD-YAP block
Cc1cccc(CN2CCN(C(=O)c3cccc(Cl)c3)CC2)c1,0.6,-0.2,42.3,8.7
NC(=O)c1ccccc1Nc1cc(NC(=O)C2CCc3ccccc32)ncc1C(F)(F)F (stereo not drawn),0.9,0.3,16.2,75.1*
CCOC(=O)c1c(NC(=O)/C(C#N)=C/c2cccnc2)sc(C)c1C,-0.4,2.0*,14.2,6.1
Cc1ccc2nc(-c3cc4ccccc4oc3=O)cn2c1,-4.7,0.1,-2.1,-36.5
CCCNc1nc(Nc2ccc3ncccc3c2)nc2c1ncn2-c1ccsc1,1.2,0.1,-0.7,48.3*
O=C(c1cccs1)N1CCN(C2CCCC2)CC1,-0.1,0.1,45.0,-9.5
COc1ccc(C(C)(C)C)cc1S(=O)(=O)N1CC(C)OC(C)C1 (stereo not drawn),4.4,0.0,7.3,5.6
O=C(c1cc(-c2ccncc2)nc2ccccc12)N1CCN(c2ccccn2)CC1,0.7,-0.3,-16.4,57.7*
COc1cc(SC)ccc1C(=O)Nc1nc2c(s1)CCCC2,-7.4,0.4,5.2,98.3*
CCN1CCN(C(c2ccccc2)c2nnnn2C2CCCCC2)CC1 (stereo not drawn),1.3,-0.3,-5.4,39.2*
CCNC(=O)c1cc2c(=O)n3ccccc3nc2n(CCOC)c1=N,0.5,-0.1,5.4,3.3
O=C(Nc1ccc(Cl)c(Cl)c1)c1ccc(F)c(S(=O)(=O)N2CCCc3ccccc32)c1,-0.6,0.0,-7.8,48.6*
Cc1cc(C)c(S(=O)(=O)N2CC(=O)Nc3ccccc32)c(C)c1,-0.8,-0.1,9.7,55.1*
O=C(OCC(=O)N1CCN(Cc2ccccc2)CC1)c1cc(O)c(O)c(O)c1,-0.6,0.1,84.0*,-10.7
COc1cccc(C(=O)NC(c2ccccc2)c2cc(Cl)c3cccnc3c2O)c1 (stereo not drawn),-1.4,0.3,16.3,9.7
CCOC(=O)N1CCC(NC(=O)c2ccc(N3CC4CC(C3)c3cccc(=O)n3C4)c(NC(=O)c3ccc(C(C)(C)C)cc3)c2)CC1 (stereo not drawn),-0.1,0.4,0.7,-13.2
O=C1C2C(C(=O)N1/N=C/c1ccc(Br)cc1)C1C=CC2C12CC2 (stereo not drawn),0.0,0.0,-11.5,-16.2
CCN1C(=O)/C(=C/c2cccs2)S/C1=N/S(=O)(=O)c1ccccc1,-0.4,0.0,9.3,6.0
Cc1cncc2cccc(NC3CCCN(C(=O)C(O)c4ccc(Cl)cc4)C3)c12 (stereo not drawn),1.6,-0.1,7.3,42.1*
O=c1oc2ccccc2cc1-c1cn2ccccc2n1,-10.8,0.1,0.7,74.6*
O=C(c1ccc(-c2nnc(-c3ccccc3)o2)cc1)N1CCOCC1,-9.8,0.2,-13.7,42.9*
CCCOC(=O)C1=C(C)NC(=O)NC1c1ccccc1Br (stereo not drawn),-0.5,0.1,4.0,4.9
N#CC1=C(N)Oc2c(oc(CO)cc2=O)C1c1ccc(Br)s1 (stereo not drawn),0.2,0.0,5.8,-1.6
CSc1ccc(CN2CCC(O)CC2)cc1,-0.3,0.0,9.3,-0.2
CCOc1cc(/C=C2/NC(=O)NC2=O)c(Br)cc1O,-0.4,-0.2,-28.2,43.6*
SMILES,GPR151 activ,FBW7 activator,MITF primary,TEAD-YAP block
CCOC(=O)c1ccc(Nc2ncnc3c2cnn3C)cc1,-0.8,0.1,10.0,-16.9
Cc1cccc(NC(=O)/C(C#N)=C/c2ccccc2)n1,0.3,0.0,-2.5,-3.0
COc1cc(C=Nc2ccc(F)cc2)ccc1OC(C)=O,0.9,-0.2,4.3,-4.2
COc1cc(C(=O)Nc2nc(-c3ccccn3)cs2)cc(OC)c1OC,-0.5,-0.2,30.9,73.3*
Cc1ccc(-n2cc(-c3ccc(Cl)cc3)nc2SCC(=O)Nc2ccc(Cl)cc2)cc1,2.2,0.0,11.4,23.8
CCCC1N=C(c2ccc(Cl)cc2)CC(c2cccc(OC)c2O)N1 (stereo not drawn),-1.4,0.0,6.9,-41.4
COc1ccc(C2CC(c3c(O)cc(C)oc3=O)=NCCS2)c(OC)c1 (stereo not drawn),0.0,-0.1,-2.3,42.0*
O=C(O)c1ccccc1C(=O)Nc1ccc(Oc2cccc3ccccc23)cc1,1.8,-0.1,10.2,82.0*
O=C1NN(c2ccccc2)C(=O)/C1=C/c1ccc([N+](=O)[O-])o1,-0.6,-0.4,78.6*,6.8
Cc1ccc(CN2CCC3(CC2)CC3C(=O)NCc2cccnc2)s1 (stereo not drawn),-0.2,-0.1,-4.4,-0.6
CCOC(=O)c1c(C)n(C)c2ccc(OCC(O)CNc3ccccc3F)cc12 (stereo not drawn),0.5,0.0,-5.1,-1.3
Cc1c(Cc2ccccc2)c(Nc2ccc(O)cc2)n2c(nc3ccccc32)c1C#N,0.2,-0.1,1.1,-0.3
Cc1ccc2nc(-c3ccc(OC(=O)c4ccc(Br)o4)cc3)sc2c1,0.9,0.1,8.3,65.0*
Cc1cc(C(=O)N2CCN(C(=O)C3CCCO3)CC2)sc1-c1ccccc1 (stereo not drawn),-0.6,0.2,22.0,6.6
COc1ccc([N+](=O)[O-])cc1N=Cc1c(O)[nH]c2ccccc12,1.9,-0.1,-6.1,3.3
CCC(=O)NC(c1ccco1)c1cc(Cl)c2cccnc2c1O (stereo not drawn),0.5,-0.2,38.2,36.9*
O=C(CSc1nc2ccc(NC(=O)c3ccccc3C(=O)O)cc2s1)NCc1ccccc1,-0.7,0.0,5.2,41.3*
O=C(Nc1ccc(Cl)c(Cl)c1)c1ccc(F)c(S(=O)(=O)N2CCN(C3CCCCC3)CC2)c1,-0.6,0.1,-5.5,4.3
Cc1cc(C)nc(NC(N)=NCc2ccccc2)n1,-0.3,-0.2,6.7,5.0
O[C@@H]1[C@@H](O)C=C2CCN3Cc4cc5c(cc4[C@H]1C23)OCO5 (stereo partly drawn),0.6,0.5,23.0,82.2*
CNCC(O)Cn1ccc2ccccc21 (stereo not drawn),1.2,0.0,3.8,11.9
O=C(c1cc(-c2cccc(O)c2)on1)N1CCCCCC1,-0.5,0.0,-7.8,31.1
COc1cc(-c2nc3ccccc3c(=O)n2NC(=O)Cn2nc(C(F)(F)F)cc2C(F)(F)F)cc(OC)c1OC,-1.4,1.5,22.8,-8.2
Cc1ccccc1C(=O)NCCN1CCn2cc(OCc3ccccc3)c(=O)cc2C1=O,2.2,0.1,7.6,1.8
NS(=O)(=O)c1ccc(CNS(=O)(=O)c2ccccc2[N+](=O)[O-])cc1,-0.4,0.1,0.4,6.2
SMILES,GPR151 activ,FBW7 activator,MITF primary,TEAD-YAP block
CN(C)c1ccc(/C=N/Nc2cn[nH]c(=O)n2)cc1,-5.6,-0.5,13.2,81.3*
O=C1OC2(CCCC2)OC(=O)C1=Cc1ccc(-c2ccc([N+](=O)[O-])cc2)o1,-0.6,-0.1,17.1,-0.7
CCN(CC)c1ccc(C(NC(=O)C(C)C)c2ccc3cccnc3c2O)cc1 (stereo not drawn),-1.3,-1.0,19.8,73.5*
O=C(O)c1cccc(NC(=S)N/N=C/c2cc([N+](=O)[O-])ccc2O)c1,0.1,0.0,-1.1,40.4*
CS(=O)(=O)c1ccc(Nc2cccc(-c3nnc4n3CCCCC4)c2)c([N+](=O)[O-])c1,0.5,-0.1,4.7,0.2
COc1ccc(-c2nc(N)c3ncn(-c4ccsc4)c3n2)cn1,-0.4,-0.1,-7.8,62.4*
Cc1ccccc1C(=O)N(c1ccccc1)C1C=CS(=O)(=O)C1 (stereo not drawn),0.1,0.0,-0.7,2.6
C=CCNC(=O)c1cc(-c2cccc(O)c2)on1,-2.1,-0.1,2.4,34.1*
CCCNc1nc(NCCCN2CCCC2=O)nc2cc(OC)c(OC)cc12,1.0,0.0,32.7,2.9
